From PubChem
Rows were chosen to be rich in hits. Some 2.4% of all compounds tested hit in one or more screens of this group.
HSP90 inh – HSP90 inhibitors, primary screen, cell lysate, luminescence. inhibition, % at 5.6 µM. AID 1789, 2009. Rabbit reticulocyte lysate, luciferase refolding luminescence, 3 h. 290,000 compounds, 0.91% hits. Heat shock protein HSP 90 (rabbit reticulocyte lysate; luciferase refolding);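 active means inhibition above the screen-wide mean plus 3 SD, computed separately per campaign, cut at about 16% in these data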;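 further: 0% = DMSO wells and 100% = 60 µM geldanamycin wells; inhibitors lower the luminescence because luciferase stays unfolded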
STAT3 inh – IL-6 driven STAT3 reporter inhibitors, primary screen, U3A cells, luciferase, luminescence, MLSCN library; IL-6 STAT3-luciferase reporter; host cell line lacks STAT1; inhibition, % at 5.5 µM; 190,000 compounds, 0.89% hits; AID 862, 2007;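 active means inhibition above the mean inhibition across all screened compounds plus 3 SD, cut at about 44% in these data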;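 further: 0% = DMSO only wells and 100% = 100 µM nifuroxazide control wells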
STAT1 inh – STAT1 signaling inhibitors, primary screen, cell-based, HTS, luciferase reporter | NIH 3T3 STAT1-luciferase reporter, IFN-gamma, luminescence | inhibition, % at 5.5 µM | 200,000 compounds, 0.35% hits | AID 920, 2007;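 active means inhibition above a set limit, the mean inhibition across all tested compounds plus 3 SD, cut at about 34% in these data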;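 further: 0% = IFN-gamma with DMSO and 100% = IFN-gamma with 300 µM nifuroxazide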
PPC-1+TRAIL kill – compounds killing PPC-1 cancer cells with TRAIL present, primary screen, TRAIL potentiator project, ATPLite luminescence, uHTS | PPC-1 cells + TRAIL, ATPLite viability luminescence | cell killing (% activity), % at 4 µM or 5 µM | 220,000 compounds, 0.41% hits;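 active means cell killing above 50% in the first pass at 4 µM, then a duplicate retest at 5 µM averaging 50% or more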;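 further: plate controls were cells with TRAIL plus DMSO for no effect and medium-only wells lacking cells for full effect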
TRAIL sens C8 – viability loss with TRAIL in NB7+C8 cells, primary screen, TRAIL sensitizer project, cell-based, ATPlite luminescence; 360,000 compounds, 1% hits; inhibition (viability loss, TRAIL sensitization), % at 10 µM; AID 624354, 2012;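 active means compounds causing at least 50% loss of cell viability in the single-dose screen, relative to plate controls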
HSF1 inhib – HSF1 inhibitors in luciferase reporter cells, primary screen, cell-based, NIH3T3, luminescence | AID 2098, 2009 | 300,000 compounds, 0.77% hits | activity change, negative = inhibition, % at 7.5 µM (by protocol) | NIH3T3-HGL HSE-luciferase, MG132-induced, luminescence 8 h; active compounds read low;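 active means more than half of replicate wells show activity change below -50%, luminescence cut by over half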;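 further: luciferase reports HSF-1 transcriptional activity via heat shock element; 0% = median of DMSO wells and -100% = zero luminescence signal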
Active calls of the source: *; nt = no result shown.

SMILES | HSP90 inh | STAT3 inh | STAT1 inh | PPC-1+TRAIL kill | TRAIL sens C8 | HSF1 inhib
CC[n+]1c(/C=C2\C=C(C)CC(C)(C)C2)sc2ccccc21 | -3 | 50* | 26 | 2 | -7 | 67
O=C(Nc1c(Cl)cc2c(c1Cl)Cc1cc([N+](=O)[O-])ccc1-2)C(Cl)Cl | nt | nt | nt | nt | 86* | nt
CCOc1ccc(NC(=O)C2CCCN(S(=O)(=O)c3ccc4c(c3)C(C)(C)C(=O)N4C)C2)cc1 (centres undefined) | nt | nt | nt | nt | -13 | nt
CCc1nc2c(OCc3cccc(Cl)c3)cccn2c1N(C)C(=O)CC(C)C | nt | nt | nt | nt | 19 | nt
CC(=O)N1CCN(c2ccccc2NC(=O)COc2ccccc2C)CC1 | -1 | -7 | 1 | -1 | -9 | 5
Cn1cccc1/C=N/n1c(-c2ccc(C(C)(C)C)cc2)n[nH]c1=S | 5 | 3 | 0 | 24 | 54* | 11
O=C(CSc1nc2ccccc2c(=O)[nH]1)Nc1ccc([N+](=O)[O-])cc1 | nt | nt | nt | nt | 61* | nt
N/C(=N\OC(=O)c1ccc(Cl)c(Cl)c1)c1cccnc1 | 1 | 5 | -20 | 15 | 83* | 20
O=C(O)c1ccc(COc2ccccc2Cl)cc1 | -9 | 5 | -10 | 21 | -12 | -5
Cc1ccc2nc(-c3ccc(SCC(=O)Nc4nnc(C)s4)nc3)[nH]c2c1 | 0 | -2 | -26 | 21 | 54* | nt
COc1ccc2cc3cc(C(=O)Nc4ccc5c(c4)OCCO5)oc3nc2c1 | 2 | 33 | -6 | 15 | 13 | 0
COc1ccc(OCC(=O)N2CCN(c3cccc(C(F)(F)F)c3)CC2)cc1 | 1 | 1 | -4 | 9 | -29 | -87*
COc1ccc(/C=N/NS(=O)(=O)c2ccc(C)cc2)cc1OC(=O)c1ccccc1 | 0 | 11 | 0 | -3 | -11 | nt
O=C(Cn1c(-c2cncs2)nc2ccccc21)NCc1ccccc1 | 16* | -5 | 21 | -6 | -6 | 17
C=CCOC(=O)Nc1nc(CCNC(=O)OCc2ccccc2)c(C(=O)O)s1 | nt | nt | nt | nt | -3 | nt
COc1ccccc1Nc1nc(N)nc(CCl)n1 | 0 | nt | nt | 26 | 92* | 8
COc1cccc2c1C(=O)c1c(O)c3c(c(O)c1C2=O)C[C@@](O)(C(=O)CO)C[C@@H]3O[C@H]1C[C@H](N)[C@H](O)[C@H](C)O1 | 7 | -45 | -181 | 54* | 62* | -24
O=C1C(Cl)=C(NCCN2CCOCC2)C(=O)c2ccccc21 | 7 | nt | nt | nt | 5 | -1
NC1=NN=C(c2ccc3c(c2)OCCO3)CS1 | 2 | 66* | 49* | 23 | 47 | -18
CCc1nnc(N/N=C/c2c(F)cccc2Cl)n1N | -1 | nt | nt | nt | 7 | 19
O=C(NN=Cc1ccc2c(c1)CCN2)c1cccs1 | nt | nt | nt | nt | 50* | nt
c1ccc(CSc2ccc(-c3cccs3)nn2)cc1 | -6 | 11 | -72 | 24 | 54* | -5
c1ccc(/N=C2\N=C(Nc3ccccn3)c3ccccc32)nc1 | nt | nt | nt | nt | 48* | -9
Cc1ccc2[nH]c3c(c2c1)CCN(C)C3 | -4 | nt | nt | nt | 0 | -71*
O=C(O)c1cc(-c2ccc(/C=C3\NC(=O)N(c4ccccc4)C3=O)o2)ccc1Cl | 1 | nt | nt | 4 | 12 | 2
SMILES | HSP90 inh | STAT3 inh | STAT1 inh | PPC-1+TRAIL kill | TRAIL sens C8 | HSF1 inhib
CC1(C)Cc2c(C#N)c(SCCC#N)nc(N3CCOCC3)c2CO1 | 1 | nt | nt | nt | 11 | -61*
CCN1CCN(c2ccc(S(=O)(=O)N3CCOCC3)cc2NC(=O)/C=C/c2ccc([N+](=O)[O-])cc2)CC1 | nt | nt | nt | nt | 53* | -6
CCN(CC)C(=O)C1=C(C)N(Cc2ccc(F)cc2)C(=O)C(CC(=O)NCCN2CCOCC2)C1 (centres undefined) | nt | nt | nt | nt | 3 | nt
O=C(N/N=C/c1ccc[nH]1)c1ccccc1[N+](=O)[O-] | -3 | 11 | 3 | 8 | -6 | -10
N=c1c2c(ncn1CCCO)Oc1c(ccc3ccccc13)C2c1ccccc1 (centres undefined) | 2 | nt | nt | 7 | 16 | -66*
O=C(NCCN1CCOCC1)NC1(C(F)(F)F)Oc2ccc(Cl)cc2O1 (centres undefined) | -2 | 5 | -6 | 15 | 52* | 7
O=C1c2[nH]c3ccccc3c2CC1N1C(=O)c2ccccc2C1=O (centres undefined) | nt | nt | nt | nt | 1 | nt
COc1ccc(S(=O)(=O)NCC(c2cccnc2)N2CCN(C)CC2)cc1OC (centres undefined) | 2 | nt | nt | nt | -14 | -71*
O=C(O)CC(C(=O)O)C(=Cc1ccccc1)c1ccccc1 (centres undefined) | nt | nt | nt | nt | 15 | nt
O=C(COC(=O)CCc1nc2ccccc2c(=O)[nH]1)Nc1c(Cl)cccc1C(F)(F)F | nt | nt | nt | nt | -21 | -70*
Cc1ccc(CNC(=O)C2(C)CCN2C(=O)Cc2ccc(C(C)(C)C)cc2)cc1 (centres undefined) | nt | nt | nt | nt | 6 | nt
CN(C)CCCN(C(=O)c1ccc(S(=O)(=O)N(C)C2CCCCC2)cc1)c1nc2ccc(Br)cc2s1 | 7 | nt | nt | nt | 58* | -7
COc1ccc(-n2c(-c3ccc(F)cc3)cnc2SCC(=O)NCc2ccco2)cc1 | -1 | 7 | -11 | 2 | 16 | -54*
COCCCN=C1NN=C(c2cc(C)n(-c3ccccc3)c2C)CS1 | -5 | -13 | -12 | 20 | 0 | -19
CCCc1nc(NCCCOCC)c2nnn(Cc3ccccc3)c2n1 | 0 | nt | nt | nt | 0 | 2
N/C(=N\OC(=O)c1cc(Cl)ccc1Cl)c1cccnc1 | 6 | -81 | -27 | 2 | 6 | 14
COc1ccc(-c2cc(-c3ccccc3)c(C#N)c(S(C)=O)n2)cc1 (centres undefined) | 2 | -4 | -5 | 40 | 91* | 119
COc1ccc(/C=C/C(=O)Nc2cc(C)nn2-c2nc3ccccc3[nH]2)cc1 | 1 | 5 | -5 | 49 | 71* | 144
COc1ccccc1NC(=O)CC(=O)c1ccccc1 | -7 | nt | nt | nt | -22 | -4
Cc1ccc(S(=O)(=O)NCC(=O)N(CC(=O)NCc2ccco2)Cc2ccco2)cc1 | 1 | 2 | -7 | 20 | 10 | 5
CCCCCCOc1ccc(/C(C)=N/NC2=NCCN2)cc1[N+](=O)[O-] | -3 | 3 | -10 | 17 | -4 | 17
Cc1nnc(NC(=O)c2ccc(S(=O)(=O)C(F)F)cc2)s1 | 4 | nt | nt | 26 | 50* | 7
O=C(c1cccc([N+](=O)[O-])c1)c1ccc2[nH]c(=O)[nH]c2c1 | -3 | nt | nt | nt | -4 | -13
COCCCN(Cc1ccco1)C(=O)CSc1nc2ncccc2[nH]1 | 5 | nt | nt | nt | -24 | -55*
Cc1cc(C)cc(OCC(O)CN2CC(C)OC(C)C2)c1 (centres undefined) | 4 | nt | nt | nt | 5 | -63*
C=CCNC(=O)c1cc2sccc2n1C | -8 | nt | nt | 4 | 0 | 12
COc1ccc(-n2nc(C(=O)NCC(=O)N3CCN(c4ccccc4F)CC3)c3ccccc3c2=O)cc1OC | 6 | nt | nt | nt | 53* | -5
O=C(Nc1ccc(NC(=O)c2ccc3c(c2)OCCO3)cc1)c1ccccc1 | 2 | nt | nt | nt | 32 | 12
